# Source: the supplement of paper PMC11417369
# The full ranking holds about 25,000 sequences; the median of “ln(normalized median fluorescence intensity)” is about 9.3, and the highest 2% start at about 10. Only a selection was taken, and the highest values are over-represented in it overall.
# Tested on: PF3D7_0420300 AP2 domain 1 (GST-tagged)
# Assay: gcPBM binding intensity (ln(normalized median fluorescence intensity)); higher = stronger DNA binding
# Method in brief: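 GST-tagged P. falciparum DNA-binding domains, expressed in E. coli (about 25 μg on average), were applied for 1 h to an Agilent 4 × 180k array of primer-extended double-stranded 36-bp intergenic genomic probes plus negative controls. The binding buffer was 1× PBS with 1% milk, 0.2 mg/ml BSA, 0.5% salmon testes DNA and 0.03% Triton X-100. Bound protein was detected with Alexa488 anti-GST antibody and scanned at 488 nm. Binding intensity is the highest Masliner-normalised natural-log median intensity across replicate spots of either probe orientation.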
row,Sequence,gcPBM binding intensity (ln)
1,TAAAGAAATAAATACATACACACATATATATATATA [CACACA_site3363],9.46
2,ATTGCATATAATGGCACACATAAATCCATAATATAT [CACACA_site297],9.29
3,ATAAATTAAAAACACACACACATCTGGATACCCCTA [CACACA_site5780],10.1
4,GTAAGAAACAGACACACACACATATAAATATAAATA [CACACA_site6515],10.1
5,ATGCTATATTAAAAACGTACAAACTGTTTAGAAAAA [XGTACX_site8943],9.12
6,TATTGCCCTGGACACACACACATATATATATATATA [CACACA_site5389],9.88
7,AATAATATTAATAAAAGTACATGTGTAATATATATA [XGTACX_site5922],9.51
8,GAAATAGAGAAACACACACACATATATTTATGTATT [CACACA_site3967],9.99
9,CTTAAATTTTTAAATACACACATACACCCATACACA [CACACA_site4461],9.64
10,TAAATTTATAAATCACGTACATATTTATTTATATTT [XGTACX_site4532],9.19
11,TATATATACAGACACATACACACAAATAAAAAAACA [CACACA_site3413],10.1
12,AAAAAAAAAGTATTATGTACATAAAAATAAAAAAAT [XGTACX_site4166],9.42
13,TATAACATAGGACACACACACATACATACACAAAAA [CACACA_site5062],10.2
14,TATAGATACAGATACACACACACACCGACATATATA [CACACA_site5832],10.2
15,TACACTTTTTATGAAGTGCATGTATAGCTCTTAAAA [GTGCAC_site9595],8.78
16,CGTGGGAGCGGACACACACACACACCCATATATATA [CACACA_site4340],10.1
17,GTTTTCTAGTGGGGGTGTACATATTTATATTTAATA [XGTACX_site8378],10.2
18,TTTAATTTTTATATAACACACATATTGTAATTATGT [CACACA_site4566],9.38
19,ACTTTATATTTTGAACGTACAAAAAAAAAATTATGT [XGTACX_site5588],9.04
20,CAAAAAAACAAACACACACACACACCGATATATATA [CACACA_site9218],10.2
21,GTAATACACAGACACACACACATACACATATTTATA [CACACA_site7313],10
22,AAAAAGGAGAAACACACACACACACCCATATATATA [CACACA_site905],10.2
23,GGAGCACCCAGACACACACACACATATATATATATA [CACACA_site336],10.1
24,AGCATCATTTTACACACATGCAAATGTAAAATAGGA [TGCATGCA_site460],9.43

row,Sequence,gcPBM binding intensity (ln)
1,TAAAATAAAACAAACACACACACACCGACACAAAAA [CACACA_site5993],10.2
2,TAATTAACAAACTATAGTACACAAAATACTTCATAT [XGTACX_site6375],9.44
3,ACGTTTACGTTATTATGTACGTAATATATCATACCT [XGTACX_site5006],9.09
4,AAAAAAATATATTCCTAATTTATGATTAAAAGGAAT [CACACA_negctrl_site751],8.98
5,CAGATAGACTTATATGCATGCATTCACATACCAACA [TGCATGCA_site163],9.27
6,TATATATTATAAAAGAGTACAGAAAGAAAAAAAAAT [XGTACX_site8305],9.54
7,TACCAAAATAGACACACACACAAAATATGTAAATAT [CACACA_site6963],10.2
8,ATATATATTTTATACGCATGTAATTATTATGTGGTC [TGCATGCA_site45],9.29
9,ATAACATATATATATACACACACATATATATATGAA [CACACA_site7983],9.79
10,ATTTAGAAAAAATATACACACAGCCTAAACATGCAT [CACACA_site4067],9.64
11,CAAAAATAAAAGAAATGTACAAAAAATAATAAAAAA [XGTACX_site6597],9.43
12,CTATAATAATAAAGTGAACACACACCGATAATATAT [CACACA_site9377],9.78
13,CCCACAGACGGACACACACACACACCGACACATATA [CACACA_site4356],10.2
14,AAAAATATAAACTGCACACACACAAAAAAAGAAAAA [CACACA_site648],10.1
15,CAAAAAAAGTTATACACACACACACGGATATAAATA [CACACA_site6619],10.1
16,TCAAATTTAATCATAACACACATTCACATATGAATT [CACACA_site3199],9.16
17,CCCGAACAAACAAATAAACACACAAAAAAAAATATA [CACACA_site8540],9.63
18,CATAAATACAAATATACACACATATTTATATTTATA [CACACA_site7277],9.54
19,ACATCGATTTATATTCTGCACTGAAGAAACTACAAC [GTGCAC_site9967],9.32
20,ATATAATAAAATGACACACGCATATATATATATATA [CACACA_site2789],9.33
21,TATATATATATACCAACACACATACATATATATATA [CACACA_site8530],9.68
22,AATACATACAGACACACACACACATATAAATAAATA [CACACA_site7642],10.2
23,ATATATATTTATATATGTACATATTTTTGTGTATTT [XGTACX_site1183],9.55
